Sampled rows, rich in hits. Any-hit rate of the full collection: about 2.4%.
D2 antagonist = antagonists of human D2 dopamine receptor | AID 485344 | inhibition, % at 10 µM | actives 2% (n = 340,000) | P14416 | HEK293 TREx D2 cells, calcium flux, dopamine EC80; in the data active = inhibition above about 30%; inactive = below that, where a call was filed; also: 0% is about no effect
Target sequence (P14416 whole entry, looked up): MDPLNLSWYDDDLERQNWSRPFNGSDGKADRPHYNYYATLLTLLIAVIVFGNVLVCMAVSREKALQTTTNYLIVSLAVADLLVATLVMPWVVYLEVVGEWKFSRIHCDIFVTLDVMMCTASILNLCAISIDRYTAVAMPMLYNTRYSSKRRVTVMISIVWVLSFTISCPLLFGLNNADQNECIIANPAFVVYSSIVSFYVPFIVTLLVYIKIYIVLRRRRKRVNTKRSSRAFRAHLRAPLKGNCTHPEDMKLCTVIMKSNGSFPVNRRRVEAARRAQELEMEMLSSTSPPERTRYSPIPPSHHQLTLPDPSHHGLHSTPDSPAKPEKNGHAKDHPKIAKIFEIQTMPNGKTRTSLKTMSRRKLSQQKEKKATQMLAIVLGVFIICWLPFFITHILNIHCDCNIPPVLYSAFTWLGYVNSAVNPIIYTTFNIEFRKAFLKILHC
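Dopamine at EC80 is the agonist stimulus; test compounds precede it by 180 s. Calcium flux read kinetically in a force-coupled, inducible HEK293 T-REx D2 cell line.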
D2 ag-1 = agonists of human D2 dopamine receptor | P14416 | HEK293 T-REx D2 cells, calcium flux agonist mode | activation, % at 2 µM | actives 0.53% (n = 340,000) | AID 485358;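 active = activation over 3 SD above normal in the single-dose calcium agonist read, cut at about 30% in these data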; also: 0% is about no effect
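Tetracycline-induced HEK293 Trex cells with D2 receptor force-coupled to calcium signaling, plated overnight at 30 C and loaded with no-wash calcium dye. Calcium flux read kinetically for 180 s after compound addition; responses flag agonists.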
D2 PAM-1 = positive allosteric modulators of human D2 dopamine receptor | actives 0.23% (n = 360,000) | potentiation, % (test concentration not listed) | DiscoveRx D2 beta-arrestin cells, luminescence, 90 min; 100% = 57 uM dopamine signal; in the data active = potentiation above about 50%
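D2 cells co-treated with compound plus 50 nM dopamine (EC20) for 90 min at 37 deg C to detect potentiation. Beta-arrestin recruitment was read as enzyme-fragment luminescence after 1 h at ambient temperature. Full response was set by 57 uM dopamine.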
D2 PAM-2 = positive allosteric modulators of human D2 dopamine receptor; P14416; HEK293 T-REx D2, calcium flux, EC20 dopamine potentiation; potentiation, % at 10 µM; actives 0.34% (n = 340,000);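 active = potentiation over 3 SD above the plate norm, cut at about 30% in these data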; also: 0% is about no effect
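Tetracycline-induced Hek293 Trex D2 cells, force-coupled to calcium, loaded with no-wash calcium dye. Compound added with 180 s kinetic read for agonism, then EC20 dopamine and a further 180 s read for potentiation.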
D2 ag-2 = agonists of human D2 dopamine receptor (beta-arrestin). DiscoveRx PathHunter D2 beta-arrestin, luminescence, 90 min; 100% = 57 uM dopamine signal. actives 0.084% (n = 360,000). activation, % (test concentration not listed). P14416; in the data active = activation above about 40%
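DiscoveRx PathHunter D2 beta-arrestin cells (2,100/well) attached overnight, then compound-stimulated 90 min at 37 C in HBSS/10 mM HEPES/0.1% Tween-20 buffer; beta-galactosidase complementation read by luminescence after 1 h at ambient temperature. Dopamine 57 uM final (EC100) as control.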
* hit, by the source's call; ? = inconclusive; / = not tested or not shown.

SMILES	D2 antagonist	D2 ag-1	D2 PAM-1	D2 PAM-2	D2 ag-2
Cc1cc(C(=O)CN2C(=O)C(=O)N(C3CCCC3)C2=O)c(C)n1CCc1ccccc1	-13	8	10	20	0
O=C(NCc1cccnc1)c1ccc(-c2cccc(Cl)c2Cl)o1	59*	2	-29	10	-3
Cn1c(CN2CCN(CC#N)CC2)c(C#N)c2ccccc21	-13	0	-12	-3	0
COc1ccc(-c2c(C)[nH]n3c(=O)c(Cc4ccccc4)c(C)nc23)cc1	31*	1	-40	-24	-3
CCn1c(=O)c(C(=O)NNC(=O)c2ccccc2Cl)c(O)c2ccccc21	-17	-3	-10	/	-2
CC(NC(=O)CCC(=O)Nc1ccccc1O)c1ccccc1 (stereo not drawn)	/	/	-12	/	-3
CCN1CCc2c(sc(NC(=O)Cc3ccccc3)c2C(N)=O)C1	8	0	-15	-23	-6
CN1CCc2c(c3ccccc3n2Cc2ccccc2)C1	33*	0	-28	-21	-2
COC(=O)c1ccc(CN2CCC(CO)(CCOc3ccccc3)CC2)cc1	/	/	-5	-25	-7
CCN(CC)CCn1c(=S)[nH]c2cc(C(=O)NCc3ccc(C)cc3)ccc2c1=O	36*	0	-14	-12	0
COc1ccc([N+](=O)[O-])cc1NC(=O)C(C)OC(=O)Cn1[nH]c(=O)c2ccccc2c1=O (stereo not drawn)	36*	0	-6	-1	-6
CO/N=C(/CS(=O)(=O)Cc1ccccc1Cl)c1ccc(Cl)cc1Cl	43*	2	-16	-7	-5
COc1ccc(Nc2nc(N)nc(CSc3nc(C)cc(C)n3)n2)cc1	/	/	3	5	-4
CCOP(=O)(c1ccccc1)c1nc(-c2ccc(F)cc2)oc1N1CCCCC1 (stereo not drawn)	32*	0	-14	11	-4
CCOC(=O)c1ccccc1NC(=O)c1cc2ccc3cccnc3c2[nH]1	/	0	/	4	/
COc1cc(NC(=O)CSc2nc(-c3ccco3)cc(C(F)(F)F)n2)cc(OC)c1OC	/	-1	/	13	/
Cc1ccccc1OCCn1c(=N)n(C(C)C)c2ccccc21	/	6	/	-16	/
CCN1CCN(C(=O)C2c3cc(OC)c(OC)cc3C(=O)N(C)C2c2ccc(SC)cc2)CC1 (stereo not drawn)	9	-1	-6	46*	-4
COc1ccc(-c2noc(N3CCN(c4cccc(C)c4C)CC3)n2)cc1OC	/	0	/	-6	/
COc1ccccc1CNC(=O)c1cc(-c2cc(F)ccc2OC(C)C)n[nH]1	/	/	-10	/	9
O=C(O)c1cc(-c2cccs2)nc2ccc(Br)cc12	34*	0	/	0	/
Cc1noc(C)c1S(=O)(=O)N1CCC(C(=O)Nc2ccccn2)CC1	3	0	15	34*	-2
CCN(CC(=O)Nc1c(F)cccc1F)C(=O)c1ccc(N2CCOCC2)c([N+](=O)[O-])c1	-12	0	-17	-4	-3
CCC(C(=O)O)N1C(=O)c2ccccc2C1=O (stereo not drawn)	37*	0	1	5	0
Cc1cccc(NC(=S)N(CCCN2CCOCC2)Cc2ccccn2)c1	40*	1	-12	-6	-3
SMILES	D2 antagonist	D2 ag-1	D2 PAM-1	D2 PAM-2	D2 ag-2
CN1CCN(S(=O)(=O)c2cccc(C(=O)NC3(C)CCS(=O)(=O)C3)c2)CC1 (stereo not drawn)	-1	0	-22	41*	0
CC(C)N1CCc2c(sc(N)c2C#N)C1	-12	2	-8	-10	1
Cc1cccc(/C(N)=N/OC(=O)N2c3ccccc3Sc3ccccc32)c1	-18	0	51*	7	?
CC(C)CNC(=S)Nc1ccccc1F	-3	-1	-11	34*	-3
COc1ccc(OC)c(NC(=O)CCc2nc(-c3ccc(C)cc3)no2)c1	/	0	/	-1	/
COc1cccc(CNC(=O)Cn2cc3c(n2)-c2c(oc(C(=O)N4CCOCC4)c2C)CC3)c1	/	0	/	-1	/
CCN(CC)CCCNC(=S)N1CCN(c2nc(-c3ccccc3)cs2)CC1	33*	0	-14	-9	0
CCN(CC)c1ccc(/C=C/C(=O)c2ccc(Br)cc2)cc1	71*	94*	15	-21	-2
CC(=O)OC(C)CS(=O)(=O)c1ccccc1 (stereo not drawn)	30*	0	0	26	-3
Cc1cccc(N2C(S)=C(C#N)C(=O)NC2c2ccco2)c1 (stereo not drawn)	22	0	-3	6	0
Cc1cc(NS(=O)(=O)c2c(C)[nH]c(=O)[nH]c2=O)ccc1Br	41*	0	-8	-8	-4
COc1ccc(CNC(=O)c2cc(C3CC3)nc3c2cnn3C(C)C)cc1OC	1	0	-3	-10	0
Cc1cccc(NC(=O)CCNS(=O)(=O)c2cccc3nonc23)c1C	31*	0	-1	-6	4
Cc1ccc(-c2cc(C(=O)NC3CCCC3)no2)cc1	-24	0	-6	6	-6
O=C(c1n[nH]c2ccccc12)N1CCOCC1	39*	1	-5	-12	0
CCC(=O)Nc1nc(-c2ccc3c(c2)OCCO3)cs1	32*	0	-1	-3	2
COc1ccc2nc(NC(=O)C3CCN(S(=O)(=O)c4cnc[nH]4)CC3)sc2c1	32*	0	-7	16	-1
Cc1ccc(NC(=O)CN(C)C(=O)Cn2c(=O)oc3ccccc32)cc1	-2	1	-12	7	2
COc1cccc(-n2c(=O)c3c(C)c(C(=O)N(C)C)sc3n(CC(=O)Nc3ccc(C)cc3Cl)c2=O)c1	/	0	/	3	/
C/C(CC(=O)N1CCN(C=O)CC1)=N\NC(=O)c1cc2ccccc2cc1O	7	0	51*	-10	-6
CCN(CC)S(=O)(=O)c1ccc(C(=O)OCn2c(SC)nnc(C)c2=O)cc1	35*	0	7	-5	7
Cc1ccc(CSCCNC(=O)c2ccc(C)cc2)cc1	32*	-3	-9	-21	-2
COC(=O)c1ccc(CN2CCC(CO)(Cc3cccc(OC)c3)CC2)cc1	37*	-1	-15	-12	0
COc1ccc(C/C(N)=N/n2cnnc2)cc1Cl	1	1	9	6	0
CCCn1c2ccccc2c2cnn(CC(=O)N(CCCOC)Cc3ccco3)c(=O)c21	/	0	/	7	/
NC(=O)NC(=O)CN1C(=O)NC2(CCOc3ccccc32)C1=O (stereo not drawn)	-11	0	3	-5	3
